The sample as a whole holds a higher share of hits than the screen did.
LDHA inh – blocks human lactate dehydrogenase A; 480,000 tested, 0.15% active; P00338; activity change, % (values are at about 110 or 230 µM); purified LDHA, NADH/diaphorase-resazurin fluorescence; stronger effect = lower value; in the data active means activity change below about -30%; inconclusive means mostly about -25% to -30%;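 further: plate controls were DMSO wells for no effect and wells without enzyme for full effect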
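LDH5 2 nM; NADH 0.06 mM, pyruvate 0.2 mM; 200 mM Tris pH 7.4, EDTA, Tween-20; 5 min RT. Detection: diaphorase 0.133 mg/mL + resazurin 37 µM, fluorescence ex540/em590 at 0 and 20 min; normalized to enzyme-free and DMSO wells.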
RGS4 inhibitor – blocks human RGS4-accelerated GTP hydrolysis; P49798; Transcreener GDP fluorescence polarization, RGS4-accelerated GTP hydrolysis; Potency, µM (titrated, usually from 114 µM), for the others: top-dose activity change, negative = inhibition, hits mostly inhibitors; 390,000 tested, 0.039% active; further: potency means the concentration at half of the fitted maximal effect; on the % scale 0 is the no-effect control and ±100 the full control effect; nearly all actives have a fitted effect of over 75% in size
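MLSMR compounds (23 nl, pin-transferred) preincubated 10 min at room temperature with a 500nM (2x) first reagent, then RGS4 at 900nM (2x) plus Transcreener GDP mix added; fluorescence polarization (620/688 nm) read before and after 90 min at 30 °C.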
Mito fusion act – blocks mitochondrial division or promotes mitochondrial fusion; S. cerevisiae fusion-defective mutant growth rescue, CellTiterGlo 48 h; Potency, µM (series often up to 46.1 µM), for inactives: top-dose growth rescue (activation), most hits filed as activators; 320,000 tested, 0.23% active; AID 485298; further: potency means the concentration at half of the fitted maximal effect; % of control where 0% means no effect; nearly all actives have a fitted effect of over 45% in size
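Temperature-sensitive fusion-defective S. cerevisiae (e.g. fzo1-1, mgm1-5) were grown with compound in YPEG medium (3% ethanol, 3% glycerol) for 48 hours at 37C. Growth rescue was measured as viability by CellTiterGlo luminescence after 10 minutes at ambient.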
IDH1 R132H inh – human IDH1 R132H inhibition. O75874. 390,000 tested, 0.093% active. Potency, µM (top dose mostly 76.6 µM), for the others: at the highest dose activity change, negative = inhibition, usual class: inhibitors. IDH1-R132H enzyme, NADPH consumption, diaphorase/resazurin fluorescence; further: potency means the concentration at half of the fitted maximal effect; on the % scale 0 is the no-effect control and ±100 the full control effect; nearly all actives have a fitted effect of over 65% in size
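IDH1-R132H (0.5 ug/mL dispensed) in pH 7.5 Tris buffer was preincubated 30 min with compound, then given a substrate mix of 0.016 mM NADPH and 2 mM alpha-KG for 80 min at room temperature; remaining NADPH was read by diaphorase/resazurin fluorescence.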
ClpP mod – qHTS Assay for Activators of ClpP. ATP-dependent Clp protease proteolytic subunit (Bacillus subtilis (strain 168)), P80244. purified B. subtilis ClpP, FRET peptide cleavage, 20 min. Potency, µM (top dose mostly 57.5 µM), inactives show at the top dose activity change, negative = active. 340,000 tested, 1.9% active. AID 651965, 2013; active means well fitted falling curve with a large enough effect; inconclusive means small, poorly fitted or top-dose-only effect; inactive means no such curve, though single readings can be large or run the other way; further: potency means the concentration at half of the fitted maximal effect; the source files actives as falling curves though it sought activators and does not explain the sign; nearly all actives have a fitted effect of over 65% in size
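FRET quenching reversal measured ClpP activation: 10 microg/mL B. subtilis ClpP at pH 8 with the FRET-FV decapeptide, read at 430 nm after 320 nm excitation. The 20-min minus 0-min signal was scaled between DMSO/no-enzyme wells and ADEP (5.8 microM final).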
S-ASM inh – human S-ASM enzyme inhibition. Potency, µM (series often up to 57.5 µM), inactives show top-dose activity change, negative = inhibition, hits mostly inhibitors. P17405. 340,000 tested, 0.006% active. placental ASM, HMU-PC fluorogenic substrate, 60 min; further: potency means the concentration at half of the fitted maximal effect
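HMU-PC0 cleavage (9 uM final) by human placental ASM, 60 min at 37 °C following 10 min compound exposure at RT; stopped at pH 10, fluorescence Ex 386/Em 447 nm.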
IDH1 autofl – interferes with resorufin fluorescence in IDH1 counter-screen; 750 tested, under 10 active; shares compounds with IDH1 R132H inh; Resorufin detection reagent fluorescence interference, cell-free; inhibition of signal, % at 51.2 µM;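 further: 0% = wells with normal resorufin and full inhibition = wells lacking resorufin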
IDH1 WT – inhibits human wild-type IDH1, mutant selectivity check; shares compounds with IDH1 R132H inh; WT IDH1 enzyme, NADPH diaphorase/resazurin fluorescence; Potency, µM (top dose mostly 115 µM), without a hit: top-dose activity change, negative = inhibition, usual class: inhibitors; 750 tested, 9% active; AID 623995;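 further: potency means the concentration at half of the fitted maximal effect; 0% = full WT IDH1 enzyme control and full inhibition = no enzyme wells; nearly all actives have a fitted effect of over 55% in size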
mIDH1 confirm – confirmation of human mutant IDH1 inhibitors; shares compounds with IDH1 R132H inh; IDH1 R132H enzyme, NADPH diaphorase/resazurin fluorescence; Potency, µM (titrated, usually from 76.6 µM), for inactives: top-dose activity change, negative = inhibition, actives largely listed as inhibitors; 750 tested, 83% active; further: potency means the concentration at half of the fitted maximal effect; nearly all actives have a fitted effect of over 50% in size
Numbers without * were called inactive; i = inactive; ? = inconclusive; / = no result given; [ ] = dose if it differs, or a comment. Unless noted, the call rests on the fitted dose curve; in most records, active means well fitted curve in the direction sought with a large enough effect; inconclusive means small, poorly fitted or top-dose-only effect, or another doubt; inactive means no such curve, though single readings can be large; an effect the other way counts as inactive or inconclusive.

SMILES	LDHA inh	RGS4 inhibitor	Mito fusion act	IDH1 R132H inh	ClpP mod	S-ASM inh	IDH1 autofl	IDH1 WT	mIDH1 confirm
COc1ccc(NC(=O)c2cnn(-c3ccc(F)cc3F)c2C2CCN(C(=O)OC(C)(C)C)CC2)cc1Cl	7	-24%	/	-4%	-18%	/	/	/	/
O=C(COC(=O)c1ccc(F)c([N+](=O)[O-])c1)NC(=O)NCc1ccccc1	-7	-18%	/	46µM*	-2%	-1%	-8	-14%	28µM*
CCOc1ccc2[nH]c(=O)c(CN(CCO)C(c3nnnn3C3CCCCC3)C(C)C)cc2c1 (stereo not drawn)	7	6%	3%	3%	-19%	36%	/	/	/
Cc1nn(-c2ccccc2)c2sc(C(=O)n3cccn3)cc12	-5	-25%	-2%	3%	?	52%	/	/	/
CCC(C)(C)NC(=O)C(c1ccccc1)N(Cc1cccs1)C(=O)Cn1nnc2ccccc21 (stereo not drawn)	-1	-9%	/	?	2%	-1%	5	4%	16µM*
N#Cc1nc(-c2ccco2)oc1N1CCN(C(=O)NCC2CC2)CC1	4	/	/	/	/	/	/	/	/
COc1ccc(N2CC(C(=O)Nc3c(C)nn(C)c3C)CC2=O)c(OC)c1 (stereo not drawn)	0	/	/	/	/	/	/	/	/
Cc1ccc2nc3c(nc2c1C)C(O)=C3O	0	-32%	-1%	?	/	5%	-6	63%	45µM*
CCOc1ccc(-c2nnc(-c3ccncc3)o2)cc1	0	?	-1%	6%	?	-3%	/	/	/
Cc1cccc(N(C(=O)c2ccco2)C(C(=O)NC2CCCC2)c2ccco2)c1C (stereo not drawn)	-2	16%	3%	?	/	3%	-5	8%	20µM*
O=C1NC[C@H](Cc2ccccc2)N(C[C@H]2CCCN2C[C@H](Cc2ccccc2)N2C[C@H](Cc3ccccc3)N(CC3CCCCC3)C(=O)C2=O)C1=O	1	-11%	/	?	0%	-9%	6	-4%	?
Cc1ccc(C(C(=O)NC2CCCC2)N(C(=O)Cc2cccs2)c2cccc(C)c2C)o1 (stereo not drawn)	3	-19%	-2%	9.3µM*	1%	-5%	2	5%	6.3µM*
COc1ccc(NC2=C(c3ccccc3)C(=O)c3ccccc32)cc1Cl	5	-13%	/	?	-2%	/	-6	-1%	7.1µM*
COC(=O)[C@@]12CCCCN1[C@H](c1ccc(-c3ccc(F)cc3)c(OC)c1)[C@H]1C(=O)N(C)C(=O)[C@H]12	0	5%	/	-4%	-11%	-17%	/	/	/
COc1ccc(OC)c(-c2nnc3n2N=C(c2ccc(OC)c(OC4CCCC4)c2)CS3)c1	0	-38%	/	/	/	-11%	0	2%	14µM*
COc1ccccc1N(C(=O)c1snc(C(N)=O)c1N)C(C(=O)NCc1ccccc1)c1ccc(O)cc1 (stereo not drawn)	-9	-18%	9%	58µM*	/	i	6	-2%	22µM*
CCCCn1c(N)c(S(=O)(=O)c2ccc(C)cc2)c2nc3ccccc3nc21	5	5%	-39%	-3%	/	i	/	/	/
CCCn1cnc2c(SCCc3ccccc3)nc(N)nc21	-1	3%	/	3%	1%	-1%	/	/	/
Cc1cccc2nc(-c3ccc(O)cc3)c(Nc3ccc4c(c3)OCCO4)n12	0	/	/	/	/	/	/	/	/
COc1ccc(N2C(=O)CCSC23C(=O)N(Cc2ccc(F)cc2)c2ccccc23)cc1 (stereo not drawn)	-5	-34%	/	32µM*	-2%	/	-2	-19%	35µM*
COc1cc(-c2cc(C(=O)Nc3ccc(S(N)(=O)=O)cc3)c3ccccc3n2)cc(OC)c1OC	-10	3%	-5%	?	/	-10%	-1	1%	?
COc1ccc(-c2nc3nc(C)cc(N4CCCCCC4)n3n2)cc1	3	/	/	/	/	/	/	/	/
CCOC(=O)c1nc2cc(C)c(C)cc2nc1NCCc1ccc(OC)c(OC)c1	2	/	/	/	/	/	/	/	/
CC(CNC(=O)c1ccc2cc[nH]c2c1)c1ccccc1 (stereo not drawn)	-1	/	/	/	/	/	/	/	/
C=CS(=O)(=O)c1c2cc(OC)ccc2nc2ccc(OC)cc12	6	?	/	?	-3%	239%	2	28µM*	10µM*
SMILES	LDHA inh	RGS4 inhibitor	Mito fusion act	IDH1 R132H inh	ClpP mod	S-ASM inh	IDH1 autofl	IDH1 WT	mIDH1 confirm
CCCC(=O)Nc1cccc(NC(=O)c2ccc([N+](=O)[O-])cc2Cl)c1	3	25%	10%	3%	1%	-10%	/	/	/
O=C(O)c1cccc(N2CCCC2=O)c1	-10	2%	-1%	0%	0%	8%	/	/	/
Cc1ccc2[nH]c(=O)c(CN(CCCN3CCOCC3)C(=O)NC3CCCCC3)cc2c1	-1	-7%	3%	1%	?	2%	/	/	/
COc1ccc(OCC(=O)Nc2cc(-c3nc4ccc(C)cc4o3)ccc2C)cc1	-5	/	/	/	/	/	/	/	/
CCc1nc2ccc(C(=O)NCc3cc(OC)ccc3OC)cc2nc1CC	4	-19%	/	13%	0%	/	/	/	/
CN(C)Cc1ccccc1CNC(=O)Cc1nn(C)c(=O)c2ccccc12	0	/	/	/	/	/	/	/	/
